{"source": "paper PMC8384837", "about": "“Expanding the binding specificity for RNA recognition by a PUF domain”", "assay_in_all_cases": "yeast three-hybrid, YBZ-1, SC-Leu-His + 0.5 mM 3-AT, 4 days", "details_in_all_cases": "tags: N-Gal4 AD-HA kept; label: inside an RPR1-promoter hybrid RNA with tandem MS2 sites; ssRNA", "key": {"PUM1 PUF domain R5-DWH": {"molecular_target": "PUM1 PUF domain R5-DWH (Homo sapiens, UniProt Q14671 828-1176, C1007D;R1008W;Q1011H)", "summary_of_the_method": "(§1)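 Pumilio-1 PUF domain libraries, randomized at the three base-contacting residues of each repeat, were co-expressed with matching RNA elements from a centromeric plasmid in strain YBZ-1, which carries a LexA–MS2 coat fusion and a HIS3 reporter. Transformants grew for four days on SC-Leu (input) or on SC-Leu-His + 0.5 mM 3-AT (selection), and the repeat regions were PCR-amplified and Illumina-sequenced. The interaction score is the log change in variant frequency from input to selection. That logarithm is base 2, with a pseudocount of 1 where a variant was absent.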"}, "PUM1 PUF domain R8-CWR": {"molecular_target": "PUM1 PUF domain R8-CWR (Homo sapiens, UniProt Q14671 828-1176, N1122C;Y1123W;Q1126R)", "summary_of_the_method": "as §1"}, "PUM1 PUF domain R8-KYV": {"molecular_target": "PUM1 PUF domain R8-KYV (Homo sapiens, UniProt Q14671 828-1176, N1122K;Q1126V)", "summary_of_the_method": "as §1"}, "PUM1 PUF domain R3-MRA": {"molecular_target": "PUM1 PUF domain R3-MRA (Homo sapiens, UniProt Q14671 828-1176, C935M;Q939A)", "summary_of_the_method": "as §1"}, "PUM1 PUF domain R8-KYA": {"molecular_target": "PUM1 PUF domain R8-KYA (Homo sapiens, UniProt Q14671 828-1176, N1122K;Q1126A)", "summary_of_the_method": "as §1"}, "PUM1 PUF domain R8-KWR": {"molecular_target": "PUM1 PUF domain R8-KWR (Homo sapiens, UniProt Q14671 828-1176, N1122K;Y1123W;Q1126R)", "summary_of_the_method": "as §1"}, "PUM1 PUF domain R8-EWR": {"molecular_target": "PUM1 PUF domain R8-EWR (Homo sapiens, UniProt Q14671 828-1176, N1122E;Y1123W;Q1126R)", "summary_of_the_method": "as §1"}, "PUM1 PUF domain R1-RRV": {"molecular_target": "PUM1 PUF domain R1-RRV (Homo sapiens, UniProt Q14671 828-1176, S863R;Q867V)", "summary_of_the_method": "as §1"}, "PUM1 PUF domain R6-KYR": {"molecular_target": "T1, PUM1 PUF domain R6-KYR (Homo sapiens, UniProt Q14671 828-1176, N1043K;Q1047R)", "T1 sequence": "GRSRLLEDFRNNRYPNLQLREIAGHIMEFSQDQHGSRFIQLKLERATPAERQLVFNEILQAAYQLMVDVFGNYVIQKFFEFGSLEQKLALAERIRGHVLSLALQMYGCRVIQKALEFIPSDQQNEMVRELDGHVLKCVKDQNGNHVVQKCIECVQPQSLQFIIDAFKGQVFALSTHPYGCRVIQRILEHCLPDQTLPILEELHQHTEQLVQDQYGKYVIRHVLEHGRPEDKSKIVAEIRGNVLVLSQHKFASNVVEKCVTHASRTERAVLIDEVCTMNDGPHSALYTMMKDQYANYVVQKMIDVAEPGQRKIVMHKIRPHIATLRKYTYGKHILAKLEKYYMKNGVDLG", "summary_of_the_method": "as §1"}, "PUM1 PUF domain R3-VNV": {"molecular_target": "PUM1 PUF domain R3-VNV (Homo sapiens, UniProt Q14671 828-1176, C935V;R936N;Q939V)", "summary_of_the_method": "as §1"}, "PUM1 PUF domain R5-LYE": {"molecular_target": "PUM1 PUF domain R5-LYE (Homo sapiens, UniProt Q14671 828-1176, C1007L;R1008Y;Q1011E)", "summary_of_the_method": "as §1"}, "PUM1 PUF domain R6-GWM": {"molecular_target": "T2, PUM1 PUF domain R6-GWM (Homo sapiens, UniProt Q14671 828-1176, N1043G;Y1044W;Q1047M)", "T2 sequence": "T1 sequence with K216G, Y217W, R220M", "summary_of_the_method": "as §1"}}, "note": "Substitutions are numbered along the chain they refer to.", "data": [{"sequence": "GGCUAGAACUAGUGGAUCCCCCGGCGCCCGGCGGCUCGAGCCCGGGUAAGUGUGAAUAGUCUGCAUGCCGCCGGGCGCCAUGCCUGCAGGUCGACUCUAGAAAACAUG", "values": [{"measurement": "binding signal", "setting": "PUM1 PUF domain R5-DWH", "value": "4.75 log2 enrichment (interaction score)"}]}, {"sequence": "GGCUAGAACUAGUGGAUCCCCCGGCGCCCGGCGGCUCGAGCCCGGGUAAGGGUAAAUAGUCUGCAUGCCGCCGGGCGCCAUGCCUGCAGGUCGACUCUAGAAAACAUG", "values": [{"measurement": "binding signal", "setting": "PUM1 PUF domain R8-CWR", "value": "2.72 log2 enrichment (interaction score)"}, {"measurement": "binding signal", "setting": "PUM1 PUF domain R8-KYV", "value": "3.44 log2 enrichment (interaction score)"}]}, {"sequence": "GGCUAGAACUAGUGGAUCCCCCGGCGCCCGGCGGCUCGAGCCCGGGUAAGUGUAAUUAGUCUGCAUGCCGCCGGGCGCCAUGCCUGCAGGUCGACUCUAGAAAACAUG", "values": [{"measurement": "binding signal", "setting": "PUM1 PUF domain R3-MRA", "value": "2.68 log2 enrichment (interaction score)"}]}, {"sequence": "GGCUAGAACUAGUGGAUCCCCCGGCGCCCGGCGGCUCGAGCCCGGGUAAGCGUAAAUAGUCUGCAUGCCGCCGGGCGCCAUGCCUGCAGGUCGACUCUAGAAAACAUG", "values": [{"measurement": "binding signal", "setting": "PUM1 PUF domain R8-KYA", "value": "3.04 log2 enrichment (interaction score)"}, {"measurement": "binding signal", "setting": "PUM1 PUF domain R8-CWR", "value": "4.31 log2 enrichment (interaction score)"}, {"measurement": "binding signal", "setting": "PUM1 PUF domain R8-KWR", "value": "6.68 log2 enrichment (interaction score)"}, {"measurement": "binding signal", "setting": "PUM1 PUF domain R8-KYV", "value": "2.16 log2 enrichment (interaction score)"}, {"measurement": "binding signal", "setting": "PUM1 PUF domain R8-EWR", "value": "2.45 log2 enrichment (interaction score)"}]}, {"sequence": "GGCUAGAACUAGUGGAUCCCCCGGCGCCCGGCGGCUCGAGCCCGGGUAAGUGUAAAUCGUCUGCAUGCCGCCGGGCGCCAUGCCUGCAGGUCGACUCUAGAAAACAUG", "values": [{"measurement": "binding signal", "setting": "PUM1 PUF domain R1-RRV", "value": "3.63 log2 enrichment (interaction score)"}]}, {"sequence": "GGCUAGAACUAGUGGAUCCCCCGGCGCCCGGCGGCUCGAGCCCGGGUAAGUGUAAGUAGUCUGCAUGCCGCCGGGCGCCAUGCCUGCAGGUCGACUCUAGAAAACAUG", "values": [{"measurement": "binding signal", "setting": "PUM1 PUF domain R3-MRA", "value": "5.2 log2 enrichment (interaction score)"}]}, {"sequence": "GGCUAGAACUAGUGGAUCCCCCGGCGCCCGGCGGCUCGAGCCCGGGUAAGUGUAAAUAGUCUGCAUGCCGCCGGGCGCCAUGCCUGCAGGUCGACUCUAGAAAACAUG", "values": [{"measurement": "binding signal", "setting": "PUM1 PUF domain R6-KYR", "value": "5.19 log2 enrichment (interaction score)"}, {"measurement": "binding signal", "setting": "PUM1 PUF domain R3-VNV", "value": "3.12 log2 enrichment (interaction score)"}, {"measurement": "binding signal", "setting": "PUM1 PUF domain R8-CWR", "value": "4.45 log2 enrichment (interaction score)"}, {"measurement": "binding signal", "setting": "PUM1 PUF domain R8-KWR", "value": "5.93 log2 enrichment (interaction score)"}, {"measurement": "binding signal", "setting": "PUM1 PUF domain R8-KYV", "value": "2.77 log2 enrichment (interaction score)"}, {"measurement": "binding signal", "setting": "PUM1 PUF domain R5-LYE", "value": "3.07 log2 enrichment (interaction score)"}, {"measurement": "binding signal", "setting": "PUM1 PUF domain R8-EWR", "value": "1.16 log2 enrichment (interaction score)"}, {"measurement": "binding signal", "setting": "PUM1 PUF domain R6-GWM", "value": "2.52 log2 enrichment (interaction score)"}]}]}
